Rows were chosen to be rich in hits. Some 1.1% of all compounds tested hit in one or more screens of this group.
BJeLR viability – MLPCN primary cell-based screen for lethality selective to Ras in HRASV12 cells | BJeLR (HRASV12) viability, CellTiter-Glo ATP luminescence, 48 h | inhibition, % (concentration not given with the values) | hit rate 0.17% among 300,000 | AID 1554, 2009; in the data active means inhibition above about 50%; inconclusive means no clear call, values can overlap the other calls
PrPC TRFRET – inhibitors of human cell surface prion protein PrPC, primary screen, cell-based, TR-FRET | TR-FRET read-out | inhibition, % at 13.8 µM | hit rate 0.43% among 370,000 | AID 720596, 2013; in the data active means inhibition above about 24%; further: 0% = median of the test wells and 100% = reference compound wells
MazEF act – activators of E. coli MazEF toxin-antitoxin RNase, primary screen, biochemical, fluorescence, uHTS; Endoribonuclease toxin MazF (Escherichia coli (strain K12)), P0AE70; FAM/BHQ RNA-DNA oligo cleavage fluorescence, 5 h; activation, % at 20 µM; hit rate 0.32% among 350,000; AID 504720, 2011; in the data active means activation above about 50%
Target sequence (P0AE70 whole entry, looked up): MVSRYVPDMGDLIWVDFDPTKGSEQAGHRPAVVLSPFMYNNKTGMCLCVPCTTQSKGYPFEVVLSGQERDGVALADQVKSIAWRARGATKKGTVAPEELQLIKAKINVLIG
PrP 5UTR inh – inhibition of PrP 5' UTR reporter expression; AID 488862, 2010; cell-based PrP 5' UTR mRNA reporter, plate reader; inhibition, % (no concentration beside the values); hit rate 0.35% among 340,000; in the data active means inhibition above about 52%; further: 0 = median of the neutral control wells
PrP 5UTR single – prion 5' UTR mRNA inhibition, cherry-pick retest; hit rate 48% among 1,100; shares compounds with PrP 5UTR inh; AID 504592, 2011; inhibition, % at 2.5 µM; cell-based prion protein 5' UTR reporter, plate reader; in the data active means inhibition above about 54%; inconclusive means no clear call, values can overlap the other calls
Active calls of the source: *; i = inactive; ? = inconclusive; · = no result given.

SMILES	BJeLR viability	PrPC TRFRET	MazEF act	PrP 5UTR inh	PrP 5UTR single
O=C(Nc1cc(S(=O)(=O)N2CCCCC2)ccc1O)c1ccccc1NS(=O)(=O)c1ccc(F)cc1	-2.2	6.6	8.6	-105.0	·
COc1ccc(NC(=O)NNC(=O)CCn2nc(C)c([N+](=O)[O-])c2C)cc1OC	·	-3.2	·	·	·
COc1cc(/C=N/O)ccc1OCc1ccc(C(=O)O)cc1	14.1	-1.7	2.3	88.0*	91.1*
CC(CN1c2ccccc2Sc2ccccc21)N(C)C (stereo not drawn)	-1.7	-5.5	6.2	-11.4	·
COc1cccc(/C=N/NC(=O)c2ccc3nc[nH]c3c2)c1O	-2.4	-2.9	-4.8	-48.0	·
COCCCN1C(=O)[C@H](CC(=O)NCc2ccc(C)o2)[C@]2(C(=O)OC)CCCCC=C12	·	-4.5	·	·	·
Cc1nn(-c2nc3ccccc3[nH]2)c(=O)c2ccccc12	89.6*	1.6	9.4	92.7*	95.1*
CCn1c(SCC(=O)Nc2ccc(C(=O)OC)cc2)nnc1-c1cccc(Cl)c1	·	1.4	·	·	·
CC(C)C[C@H]1COc2c(Cl)cccc2S(=O)(=O)N1Cc1cccc(Cl)c1	·	-1.9	·	·	·
O=C(NCCc1ccccn1)c1ccc(NS(=O)(=O)c2ccc(F)cc2)cc1	-1.8	7.6	-3.9	-0.6	·
O=C(NCc1ccccc1)c1nc(S(=O)(=O)Cc2ccccc2)ncc1Cl	26.2	5.0	5.4	-15.9	·
CC1=Nc2cc(C(=O)NCc3ccco3)ccc2Sc2ccc(C)cc21	53.9*	9.7	1.6	61.3*	88.3*
Cc1ccc(N2C(=O)c3cccc4c(N)ccc(c34)C2=O)c2cccnc12	26.1	-4.3	i	73.8*	85.6*
COc1ccc(-c2cc3cc4c(cc3cn2)OCO4)cc1	·	6.3	-4.3	-6.9	·
CCc1ccc(-c2cc(C)no2)cc1S(=O)(=O)N1CCOc2ccccc21	3.6	1.3	3.6	-4.0	·
Cc1nn(-c2ccc3ccccc3c2)c(=O)c2ccccc12	2.1	-12.1	-4.9	-67.1	·
CCOC(=O)c1c(/N=C/N(C)C)sc(C)c1C	10.4	6.3	-1.6	-26.7	·
CCc1c(Cc2ccccc2)ncn1CCc1ccccc1OC	·	16.5	·	·	·
O=C(/C=C/Nc1ccccc1Br)c1ccccn1	24.9	-16.7	-1.1	88.8*	83.2*
O=[N+]([O-])c1cccc(C=NNc2ccc3ccccc3n2)c1O	·	-4.5	2.3	55.9*	37.2
O=c1[nH]nc(N=Nc2c(O)[nH]c3ccc(F)cc23)c(=O)[nH]1	·	-7.9	-7.7	-9.7	·
Cc1ccc(C(=O)CN2C(=O)c3ccccc3S2(=O)=O)cc1	0.2	-6.4	6.5	65.5*	74.1*
Cc1ccc2c(c1)sc(=NC(=O)c1cccs1)n2C	16.5	-6.3	4.6	65.1*	24.2
C=CCn1c(C)cc(C(=O)COC(=O)c2ccc(N)c([N+](=O)[O-])c2)c1C	-12.2	-3.4	-6.5	-110.2	·
CN1[C@@H](Cc2ccccc2)COc2cc(F)ccc2S1(=O)=O	·	-8.2	·	·	·
SMILES	BJeLR viability	PrPC TRFRET	MazEF act	PrP 5UTR inh	PrP 5UTR single
Cc1nc2ncccn2c1-c1csc(Nc2ccc(N(C)C)cc2)n1	34.8	4.8	3.1	60.3*	90.3*
O=C(N/N=C/c1c[nH]c2ccccc12)c1[nH]c2ccc(Br)cc2c1-c1ccccc1	25.9	10.5	4.0	68.4*	87.5*
CC(C)c1cc(C(C)C)c(S(=O)(=O)N2CCCC(C(=O)NCc3cccs3)C2)c(C(C)C)c1 (stereo not drawn)	·	-0.1	·	·	·
CC(C(=O)Nc1ccccc1Br)c1ccc([N+](=O)[O-])cc1 (stereo not drawn)	0.8	-10.3	-15.9	2.6	·
Cc1ccsc1C(=O)OCC(=O)c1cc(C)n(C)c1C	·	3.6	0.5	59.2*	63.2*
O=C1C(=C2SCCCS2)CC/C1=C\c1ccc(F)cc1	6.4	-4.2	5.7	83.7*	84.1*
O=C1CC(C(=O)Nc2cc(Cl)ccc2Cl)n2ncnc2N1 (stereo not drawn)	-2.8	7.9	-2.8	78.2*	-47.1
Cc1cccc(C(=O)N(Cc2ccco2)c2c(N)n(Cc3ccccc3)c(=O)[nH]c2=O)c1	·	-8.8	6.0	89.6*	-45.7
Cc1ccc(S(=O)(=O)CC(=O)Nc2ccc(S(=O)(=O)Nc3ccccn3)cc2)cc1	-2.5	-3.0	6.9	80.2*	-19.6
O=C(Cc1ccc2c(c1)OCO2)N1CCC(n2nc(-c3ccccc3)oc2=O)CC1	·	7.3	·	·	·

High-throughput results: PubChem, several laboratories
